The panel holds about 83,000 compounds, 20% with a hit somewhere; the sample as a whole holds those more often.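 Treatment: one concentration, 48 hours, 96-well format. Scoring: percent growth, with anything below 10 considered active.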 Active and inactive are the calls of the source.
What was measured:
Experiment in all cases: NCI-60 one-dose screen, 48 h (100 = growth as untreated, 0 = no growth, -100 = all killed)
[1] = tested on: HCT-15 colon; settings: 10 µM unless noted
[2] = tested on: SNB-19 CNS; settings: 10 µM unless noted
[3] = tested on: U251 CNS; settings: 10 µM unless noted
[4] = tested on: PC-3 prostate; settings: 10 µM unless noted
[5] = tested on: SK-MEL-5 melanoma; settings: 10 µM unless noted
[6] = tested on: UACC-62 melanoma; settings: 10 µM unless noted
[7] = tested on: LOX IMVI melanoma; settings: 10 µM unless noted
[8] = tested on: SK-MEL-28 melanoma; settings: 10 µM unless noted
[9] = tested on: EKVX NSCLC; settings: 10 µM unless noted
[10] = tested on: SN12C renal; settings: 10 µM unless noted
[11] = tested on: UO-31 renal; settings: 10 µM unless noted
[12] = tested on: TK-10 renal; settings: 10 µM unless noted
[13] = tested on: ACHN renal; settings: 10 µM unless noted
[14] = tested on: CAKI-1 renal; settings: 10 µM unless noted
[15] = tested on: A498 renal; settings: 10 µM unless noted
[16] = tested on: MOLT-4 leukemia; settings: 10 µM unless noted
[17] = tested on: SK-MEL-2 melanoma; settings: 10 µM unless noted
[18] = tested on: CCRF-CEM leukemia; settings: 10 µM unless noted
[19] = tested on: SNB-75 CNS; settings: 10 µM

Measured: growth

Oc1ccc(Cl)cc1-c1cc(-c2ccc(F)cc2)n[nH]1
inactive: [1] 30% | [2] 77.6% | [3] 63.8% | [4] 63.8% | [5] 45.2% | [6] 59.2% | [7] 61.3% | [8] 105% | [9] 50.6% | [10] 66.6% | [11] 37.5% | [12] 114% | [13] 74.3% | [14] 50.4% | [15] 69.6% | [16] 60.9%

COc1ccc(-c2nc(N3CCCC3=O)sc2Br)cc1OC
inactive: [1] 89.8% | [2] 93.8% | [3] 96.7% | [4] 101% | [5] 89.8% | [6] 90% | [7] 100% | [8] 102% | [17] 86.5% | [10] 104% | [11] 93.6% | [12] 94.1% | [13] 93% | [14] 99.4% | [15] 88.3% | [18] 96.4% | [16] 93.8%

Cc1ccc(S(=O)(=O)NCCCNc2cc(-c3cn(C(C)(C)C)nc3-c3cccc(O)c3)ccn2)cc1
inactive: [1] 16.5% | [2] 80% | [3] 58.1% | [4] 39.6% | [5] 42.8% | [6] 66.8% | [7] 13.5% | [8] 60.6% | [17] 70.4% | [9] 61% | [10] 64.6% | [11] 73.2% | [12] 107% | [13] 62.4% | [14] 59.7% | [15] 85.1% | [18] 52.4% | [16] 49.1%

O=C(Nc1cccc(-n2cc(-c3ccncc3)c(-c3ccc(Cl)c(O)c3)n2)c1)c1ccccc1
inactive: [1] 58.2% | [2] 99.7% | [3] 75.4% | [4] 50.3% | [5] 59.4% | [6] 68.3% | [7] 68.5% | [8] 48.1% | [17] 67.9% | [10] 79.3% | [11] 83.1% | [12] 109% | [13] 53.2% | [14] 90.3% | [15] 72.3% | [18] 67.5% | [16] 69.5%

O=C(c1c[nH]c(=O)c(-c2ccccc2)c1)c1ccccc1O
inactive: [1] 97.7% | [2] 81.5% | [3] 89.2% | [4] 89.2% | [6] 81.1% | [7] 103% | [8] 93.5% | [17] 93.1% | [9] 94.7% | [10] 85.2% | [11] 68.6% | [12] 94.8% | [13] 82.8% | [14] 85% | [15] 76.8% | [18] 99.5% | [16] 96.1%

O=C1Nc2ccc(Cl)cc2C12Nc1cc(Cl)ccc1S2 (stereo unspecified)
inactive: [1] 87% | [2] 94.8% | [3] 85.8% | [4] 51.8% | [5] 70.9% | [6] 71.5% | [7] 77.9% | [8] 110% | [17] 105% | [9] 73.3% | [10] 90.1% | [11] 57.4% | [12] 111% | [13] 104% | [14] 112% | [15] 118% | [18] 97.3% | [16] 38.3%

Cc1cc(C2(c3cc(C)c(O)cc3C)OS(=O)(=O)c3ccccc32)c(C)cc1O
inactive: [1] 105% | [2] 94.2% | [3] 78% | [4] 87.2% | [5] 104% | [6] 90.9% | [7] 105% | [17] 111% | [9] 105% | [10] 96.7% | [11] 69.4% | [12] 88.5% | [13] 105% | [14] 95.7% | [15] 93.9% | [18] 93.7% | [16] 96.3%

COP(=O)(OC)/C(=N\NS(=O)(=O)c1ccc(C)cc1)c1ccccc1
inactive: [1] 112% | [2] 94.7% | [3] 105% | [4] 86.5% | [5] 97.9% | [6] 96.7% | [8] 110% | [17] 110% | [9] 97.7% | [10] 105% | [11] 92.6% | [12] 88% | [13] 101% | [14] 62.1% | [15] 92.4% | [18] 124% | [16] 103%

COc1cc(/C=C/C(=O)c2ccc(Nc3ncnc4cc(OC)c(OC)cc34)cc2)cc(OC)c1
inactive: [1] 97.8% | [19] 96.1% | [3] 72.3% | [4] 78% | [5] 109% | [6] 99.9% | [7] 88.3% | [8] 114% | [17] 105% | [9] 101% | [10] 91.1% | [11] 94.4% | [12] 104% | [13] 102% | [14] 97.6% | [15] 95.8% | [18] 63.2% | [16] 53.8%

N/C(=N\C(N)=N\c1nc2ccccc2s1)c1cccc(Br)c1
inactive: [1] 44.2% | [2] 90.9% | [3] 38.3% | [4] 63.2% | [5] 94.6% | [6] 84.7% | [8] 94.5% | [17] 106% | [9] 73.2% | [10] 50.7% | [11] 24.7% | [12] 157% | [13] 84.8% | [14] 68.8% | [18] 55.8% | [16] 77.6%

S=c1[nH]nc(-c2cc3ccc2CCc2ccc(cc2)CC3)n1-c1ccccc1
inactive: [1] 89.7% | [2] 93.3% | [3] 94.5% | [4] 83.9% | [5] 96.5% | [6] 76.2% | [8] 98.8% | [17] 105% | [9] 93.4% | [10] 91.4% | [11] 92.9% | [13] 100% | [14] 87.2% | [15] 90.2% | [18] 95.8% | [16] 92.7%
active: [12] -61.5%

COc1ccc(-c2[nH]nc(N)c2-c2cc(OC)c3c(c2)OCO3)cc1
inactive: [1] 46% | [2] 68.8% | [3] 54.7% | [4] 93.7% | [5] 54.2% | [6] 37.2% | [7] 56.5% | [9] 72.9% | [10] 52% | [11] 68.1% | [12] 84.8% | [13] 73.8% | [14] 53.4% | [15] 43.2% | [16] 25.7%

CC(C)(C)n1cc(-c2ccnc(NCCNS(=O)(=O)c3ccc(F)cc3)c2)c(-c2cccc(O)c2)n1
inactive: [2] 71.3% | [3] 48.4% | [4] 35.5% | [5] 19.4% | [6] 61.8% | [7] 31.2% | [8] 52.4% | [17] 66.5% | [9] 63% | [10] 55.8% | [11] 53.9% | [12] 102% | [13] 63% | [14] 61.3% | [15] 56.7% | [18] 46.4% | [16] 35.3%
active: [1] 8.99%
